Hits are enriched below; roughly 2.4% of the tested compounds scored in any of these assays.
POLB inh: blocks human DNA polymerase beta activity | AID 485314 | Pol beta primer extension/strand displacement, fluorescence kinetic | actives 1.3% (n = 340,000) | Potency, µM (series often up to 114 µM), actives largely listed as inhibitors
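Homogeneous kinetic assay of primer extension and strand displacement by 10 nM Pol beta, preincubated 15 min at room temperature with compound before 50 nM substrate (final) was added. Read at 0 and 10 min; four-parameter Hill fit.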
L3MBTL1 inh: inhibitors of human L3MBTL1. Q9Y468. AlphaScreen L3MBTL1–H3K9me1 peptide binding. Potency, µM (highest dose often 57.1 µM), hits mostly inhibitors. actives 0.66% (n = 230,000). AID 485360; note: nearly all actives have a fitted effect of over 60% in size
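Displacement of a biotinylated histone H3(1-15) peptide monomethylated at Lys9 (75 nM) from L3MBTL1 (50 nM) was measured by AlphaScreen after a 30 min room-temperature compound incubation; cefsulodin titration served as intraplate control.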
Pol iota inh: inhibitors of human DNA polymerase iota. Q9UNA4. Pol iota fluorescent replication assay, 10 min. Potency, µM (titrated, usually from 115 µM), most hits filed as inhibitors. actives 1% (n = 390,000). AID 588590
Target sequence (Q9UNA4 whole entry, looked up): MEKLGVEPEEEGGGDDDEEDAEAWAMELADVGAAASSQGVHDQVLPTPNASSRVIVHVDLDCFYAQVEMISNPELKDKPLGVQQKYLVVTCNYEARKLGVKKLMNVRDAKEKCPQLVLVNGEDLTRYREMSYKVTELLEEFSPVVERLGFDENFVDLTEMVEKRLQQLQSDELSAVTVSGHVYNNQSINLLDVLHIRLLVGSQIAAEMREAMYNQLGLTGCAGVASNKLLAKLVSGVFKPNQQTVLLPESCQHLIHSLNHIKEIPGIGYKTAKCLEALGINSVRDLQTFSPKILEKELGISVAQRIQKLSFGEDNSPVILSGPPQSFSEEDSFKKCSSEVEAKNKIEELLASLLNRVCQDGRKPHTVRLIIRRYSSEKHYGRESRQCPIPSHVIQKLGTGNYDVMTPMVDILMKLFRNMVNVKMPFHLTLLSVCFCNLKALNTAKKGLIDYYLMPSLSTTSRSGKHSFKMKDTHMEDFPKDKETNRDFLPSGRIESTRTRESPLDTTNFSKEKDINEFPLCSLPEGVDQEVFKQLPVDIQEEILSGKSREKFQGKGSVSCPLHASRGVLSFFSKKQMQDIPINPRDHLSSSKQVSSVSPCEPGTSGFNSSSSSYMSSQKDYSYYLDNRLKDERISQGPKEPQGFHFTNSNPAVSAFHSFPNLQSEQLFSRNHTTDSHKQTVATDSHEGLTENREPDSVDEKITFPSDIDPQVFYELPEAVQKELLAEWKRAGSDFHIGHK
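Pol iota at 10 nM preincubated 15 min with compounds at room temperature; reaction started with fluorescent substrate, 50 nM final. Fluorescence read kinetically at 0 and 10 min; buffer-only wells as negative control.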
Pol eta inh-1: blocks human DNA polymerase eta activity; Q9Y253; recombinant Pol eta, fluorescent DNA replication assay; Potency, µM (doses to about 114 µM), most hits filed as inhibitors; actives 1.2% (n = 390,000)
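Pol eta (10 nM) was preincubated with compounds for 15 min at room temperature, after which fluorescent replication substrate (50 nM final) was added to start the reaction. Fluorescence was read kinetically at 0 and 10 min.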
Pol kappa inh-1: DNA polymerase kappa (human) inhibition. Q9UBT6. purified Pol kappa, fluorescent DNA synthesis assay, 10 min. Potency, µM (titrated, usually from 107 µM), usual class: inhibitors. actives 0.53% (n = 400,000). AID 588579
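First, compounds were pin-transferred onto 10 nM Pol kappa. After 15 min at room temperature, substrate was added to 50 nM final. Fluorescence was then measured kinetically at 0 and 10 min.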
GALK inh confirm: galactokinase (human) inhibition, confirmation | purified GALK, Kinase-Glo ATP depletion luminescence | actives 70% (n = 150) | Potency, µM (series often up to 115 µM), actives largely listed as inhibitors | shares compounds with Pol eta inh-1
GALK redox cs: counter-screen for GALK inhibitors: redox cycling H2O2 generation. Phenol red-HRP H2O2 redox cycling, absorbance 600 nm. Potency, µM (doses to about 115 µM), hits mostly inhibitors. actives 40% (n = 150). shares compounds with Pol eta inh-1
HEK293 tox: HEK-293 cytotoxicity, GALK inhibitor secondary; actives 10% (n = 170); shares compounds with Pol eta inh-1; Potency, µM (highest dose often 46.1 µM), actives largely listed as inhibitors; HEK-293 viability, ATP luminescence (CellTiter-Glo), 24/48 h
Pol kappa inh-2: confirmation of human DNA polymerase kappa inhibitors. shares compounds with Pol eta inh-1. actives 76% (n = 920). AID 720501. Potency, µM, actives largely listed as inhibitors. purified Pol-kappa, fluorescent strand-displacement substrate
Pol eta inh-2: confirmation of human DNA polymerase eta inhibitors | actives 64% (n = 2,600) | Potency, µM, hits mostly inhibitors | shares compounds with Pol eta inh-1 | Pol eta primer extension, TAMRA/BHQ fluorescence, 10 min
Each line names hits and unclear results; the compound was inactive in the other large screens (follow-up assays come after a bar, where shown). Calls come from the whole dose curve; as a rule, active = well fitted curve in the direction sought with a large enough effect; inconclusive = small, poorly fitted or top-dose-only effect, or another doubt; inactive = no such curve, though single readings can be large; an effect the other way counts as inactive or inconclusive.

Cc1occc1C(=O)NCc1ccc2c(c1)OCO2	Pol eta inh-1 inconclusive (no result: L3MBTL1 inh)
CCOC(=O)N/N=C\C=C\c1ccco1	POLB inh inconclusive, Pol iota inh inconclusive, Pol eta inh-1 79.4µM | Pol eta inh-2 75.7
N[C@@H](CCCCNC(=O)CCCC[C@@H]1SC[C@H]2NC(=O)N[C@H]12)C(=O)O	none (no result: POLB inh, L3MBTL1 inh, Pol iota inh, Pol eta inh-1)
Cc1ccc(-c2csc3ncnc(Sc4nnnn4C4CC4)c23)cc1	none (no result: POLB inh, L3MBTL1 inh, Pol eta inh-1)
N=C1/C(=C/c2ccc(Br)o2)C(=O)N=C2SC(CC(=O)N3CCCC3)=NN12	POLB inh 8.91µM, Pol iota inh 17.8µM, Pol eta inh-1 8.91µM, Pol kappa inh-1 35.5µM (no result: L3MBTL1 inh) | Pol eta inh-2 37.9
Cc1ccn2c(=O)nc(SCC(=O)NC3CCCC3)nc2c1	Pol iota inh inconclusive, Pol eta inh-1 22.4µM (no result: POLB inh) | Pol eta inh-2 75.7
C=CCOC(=O)C1=C[C@@H](c2ccc(Br)cc2)C[C@@H](OCc2ccc(CO)cc2)O1	none
CCc1ccc2oc(-c3ccc(C)c(NC(=O)COc4ccccc4Cl)c3)nc2c1	none (no result: POLB inh, L3MBTL1 inh, Pol eta inh-1)
NS(=O)(=O)c1ccc(CCNC(=O)CSc2ccsc2[N+](=O)[O-])cc1	Pol iota inh inconclusive, Pol eta inh-1 22.4µM, Pol kappa inh-1 inconclusive | Pol eta inh-2 inconclusive
CCOc1ccc(C(=O)c2cn(CC(=O)Nc3cc(OC)cc(OC)c3)c3ccc(F)cc3c2=O)cc1	POLB inh 14.1µM, Pol iota inh inconclusive, Pol eta inh-1 inconclusive (no result: L3MBTL1 inh) | Pol kappa inh-2 inconclusive
Cc1csc(N2CCN(c3cc4c(cc3Cl)nc(-c3ccncc3)n4CCCN3CCCC3)CC2)n1	none
O=C(N=Nc1c(O)[nH]c2ccc([N+](=O)[O-])cc12)c1cc(-c2ccccc2Cl)nc2ccccc12	POLB inh inconclusive, Pol iota inh inconclusive, Pol eta inh-1 inconclusive | Pol kappa inh-2 inconclusive
Cc1cccc(OCC(=O)N/N=C/C=C/c2ccco2)c1	POLB inh 35.5µM, L3MBTL1 inh inconclusive, Pol iota inh inconclusive, Pol eta inh-1 inconclusive, Pol kappa inh-1 inconclusive | Pol eta inh-2 inconclusive
CCOc1ccc(C(=O)Nc2cc(NC(=O)c3ccc(OCC)c(Cl)c3)cc(C(=O)O)c2)cc1Cl	POLB inh 17.8µM, Pol iota inh inconclusive, Pol eta inh-1 31.6µM | Pol kappa inh-2 21.2
CCCCCC1OC1C/C=C\C/C=C\C/C=C\CCCC(=O)O (configuration not stated)	none (no result: POLB inh, L3MBTL1 inh, Pol iota inh, Pol eta inh-1)
CC(C)(C)C1CCNC(=O)CC1 (configuration not stated)	none (no result: POLB inh, L3MBTL1 inh, Pol iota inh, Pol kappa inh-1)
COCC(=O)N1CCC2(CC1)CCN(C(=O)Nc1cccc(C#N)c1)CC2	none (no result: POLB inh, L3MBTL1 inh, Pol iota inh, Pol eta inh-1)
CCCCn1c(SC(C)C(=O)c2ccc(OC)cc2)nc2cc(S(N)(=O)=O)ccc21 (configuration not stated)	none
CSc1ccc(/C=C2\C(=N)N3N=C(CC(=O)N4CCCCC4)SC3=NC2=O)cc1	POLB inh inconclusive, Pol iota inh inconclusive, Pol eta inh-1 44.7µM, Pol kappa inh-1 89.1µM (no result: L3MBTL1 inh) | Pol kappa inh-2 67
CC(=O)Nc1ccc(OS(=O)(=O)O)cc1	none (no result: POLB inh, L3MBTL1 inh, Pol iota inh, Pol eta inh-1)
Cc1ccc(/C=C2\C(=N)N3N=C(CC(=O)N4CCCCC4)SC3=NC2=O)cc1	Pol iota inh inconclusive, Pol eta inh-1 inconclusive, Pol kappa inh-1 inconclusive (no result: L3MBTL1 inh) | Pol eta inh-2 19
CON=C(C(=O)NC1C(=O)N2C(C(=O)O)=C(CSc3nc(=O)c(=O)[nH]n3C)CSC12)c1csc(N)n1 (configuration not stated)	Pol iota inh inconclusive, Pol eta inh-1 31.6µM, Pol kappa inh-1 39.8µM (no result: POLB inh, L3MBTL1 inh) | Pol kappa inh-2 21.2 | Pol eta inh-2 30.1
Nc1c(C(=O)NCc2ccco2)sc2nc3c(cc12)C(=O)CCC3	POLB inh 31.6µM, L3MBTL1 inh 31.6µM, Pol iota inh inconclusive, Pol eta inh-1 31.6µM, Pol kappa inh-1 inconclusive | Pol eta inh-2 53.6
Nc1ncn(C2C[C@H](O)[C@@H](CO)O2)c(=O)n1 (some centres not stated)	none (no result: POLB inh, L3MBTL1 inh, Pol iota inh, Pol eta inh-1)
Cc1c(C(=O)NNC(=O)c2csc(N3CCOCC3)n2)oc2ccccc12	Pol iota inh inconclusive, Pol eta inh-1 inconclusive (no result: POLB inh)
COC(=O)CNC(=O)c1ccc(NS(=O)(=O)c2cc([N+](=O)[O-])ccc2Cl)cc1	POLB inh inconclusive, Pol iota inh inconclusive, Pol eta inh-1 31.6µM | Pol eta inh-2 75.7
COc1ccc(-n2nnc3c(=O)n(CC(=O)N4CCC(C)CC4)cnc32)cc1	none | GALK inh confirm inactive | GALK redox cs inactive | HEK293 tox inactive
CC[C@H](C)[C@H](NC(=O)[C@H](CCC(=O)O)NC(=O)[C@H](CO)NC(=O)[C@@H](NC(=O)[C@@H](N)CO)C(C)C)C(=O)N[C@@H](CCC(N)=O)C(=O)N[C@@H](CC(C)C)C(=O)N[C@@H](CCSC)C(=O)N[C@@H](Cc1cnc[nH]1)C(=O)N[C@@H](CC(N)=O)C(=O)N[C@@H](CC(C)C)C(=O)NCC(=O)N[C@@H](CCCCN)C(=O)N[C@@H](Cc1cnc[nH]1)C(=O)N[C@@H](CC(C)C)C(=O)N[C@@H](CC(N)=O)C(=O)N[C@@H](CO)C(=O)N[C@@H](CCSC)C(=O)N[C@@H](CCC(=O)O)C(=O)N[C@@H](CCCNC(=N)N)C(=O)N[C@H](C(=O)N[C@@H](CCC(=O)O)C(=O)N[C@@H](Cc1c[nH]c2ccccc12)C(=O)N[C@@H](CC(C)C)C(=O)N[C@@H](CCCNC(=N)N)C(=O)N[C@@H](CCCCN)C(=O)N[C@@H](CCCCN)C(=O)N[C@@H](CC(C)C)C(=O)N[C@@H](CCC(N)=O)C(=O)N[C@@H](CC(=O)O)C(=O)N[C@H](C(=O)N[C@@H](Cc1cnc[nH]1)C(=O)N[C@@H](CC(N)=O)C(=O)N[C@@H](Cc1ccccc1)C(=O)N[C@H](C(=O)N[C@@H](C)C(=O)N[C@@H](CC(C)C)C(=O)NCC(=O)O)C(C)C)C(C)C)C(C)C	none (no result: POLB inh, L3MBTL1 inh, Pol iota inh, Pol eta inh-1)
CCn1nc([N+](=O)[O-])c(C(C#N)c2nc3cc(C(F)(F)F)ccc3s2)c(Cl)c1=O (configuration not stated)	POLB inh 56.2µM, Pol iota inh inconclusive, Pol eta inh-1 89.1µM (no result: L3MBTL1 inh) | Pol kappa inh-2 59.7
O=c1[nH]c(/C=C/c2ccc([N+](=O)[O-])cc2)c([N+](=O)[O-])c(=O)[nH]1	Pol iota inh inconclusive, Pol eta inh-1 44.7µM | GALK inh confirm 37.5µM | GALK redox cs inactive | HEK293 tox inactive | Pol eta inh-2 inconclusive
COc1cccc(-n2nnc3c(=O)n(CC(=O)N4CCC(C)CC4)cnc32)c1	none
CCCCCOc1ccc(Cn2c(=O)oc3ccc(C)cc32)cc1OC	none (no result: L3MBTL1 inh)
O=[N+]([O-])c1cc(Br)c(O)c(/C=N/Nc2nnnn2-c2cccc3ccccc23)c1	POLB inh inconclusive, Pol eta inh-1 70.8µM (no result: L3MBTL1 inh) | GALK inh confirm 29.8µM | GALK redox cs inactive | HEK293 tox inactive
Cc1ccc([N+](=O)[O-])cc1S(=O)(=O)Nc1ccc(C(=O)NCc2ccccn2)cc1	Pol iota inh inconclusive, Pol eta inh-1 inconclusive, Pol kappa inh-1 inconclusive (no result: POLB inh) | Pol eta inh-2 inconclusive
C=C(NCc1ccccc1)c1ccccc1O	none (no result: POLB inh, L3MBTL1 inh, Pol iota inh, Pol eta inh-1)

Source: PubChem BioAssay (National Center for Advancing Translational Sciences (NCATS))
